Structures are written as SMILES. Values joined by “and” are separate entries in the source; they are usually repeats but may differ in a detail not shown here. Equal entries are not always repeated. Compounds without any hit were thinned out: in the full panel of roughly 83,000, 20% have a hit.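 Treatment: one concentration, 48 hours, 96-well format. Scoring: percent growth, with anything below 10 considered active.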 A number with no mark means an inactive call. Active and inactive are the calls of the source.

The subject of one assay is MDA-MB-435 melanoma. Briefly: NCI-60 one-dose screen, 48 h (100 = growth as untreated, 0 = no growth, -100 = all killed). The conditions noted are these: 10 µM. As to the method:
Growth inhibition of the MDA-MB-435 human Melanoma tumor cell line is measured as a screen for anti-cancer activity. Cells are grown in 96 well plates and exposed to the test compound for 48 hours. Compounds are tested at a single concentration, which is 10^-5 M for most compounds. The reported endpoint is percent growth (GI% or GIPRCNT), where numbers from 0 - 100% represent growth inhibition, and numbers from -100% - 0 represent cell death. For example, a value of 40 represents 60% growth inhibition. A value of 0 means no net growth occurred over the course of the experiment. A value of -40 indicates 40% of cells at the beginning of the experiment died by the end of the experiment. A value of -100 means all cells are dead at the end of the experiment.
NCI-60 Human Tumor Cell Lines Screen was performed using the standard one-dose NCI protocol, which is described in more detail at https://dtp.cancer.gov/discovery_development/nci-60/default.htm.
Compounds with GIPRCNT values below 10 were considered active. Activity score was based on GIPRCNT using the following formula: […]
Score is 0 for GIPRCNT values of 100 or above, 50 for GIPRCNT values of 0, and 100 for GIPRCNT values of -100.
For `S=c1nc[nH]c2nc[nH]c12`, the growth was 15.3%.

As to `CS/C(=C\c1ccc(C(=O)c2ccc(C)cc2)n1C)S(C)=O` (stereo not given), the growth is 50.1%.

Still in this assay, the particulars now being: 10 µM unless noted.
Regarding `O=C(N=C1C(=O)C2(CCCCC2)C2(N=C(c3ccccc3)OC2=O)C12CCCCC2)c1ccccc1` (stereo not given), the growth is 89.1%.

With `COc1ccc(CCn2cnn3c(=O)c4ccccc4nc3c2=O)cc1OC`, the growth is 103% and 119%.

For `Cc1c(Cl)c(C)c(Cc2c(C)c(Cl)c(C)c(Cl)c2O)c(O)c1Cl`, the growth was 7.62% (active).

Take `CC(C)(C(=O)c1cccnc1)c1cccnc1`: the growth is 98.6% and 122%.

On to `O=C1C=CC(n2cc(F)c(=O)[nH]c2=O)O1` (stereo not given), for which the growth is 46.4%.

Consider `Nc1[nH][nH]c(=O)c1N=Nc1ccccc1`, for which the growth is 103% and 99.7%.

Turning to `S=c1ccc2ccccc2[nH]1`, the growth is 110% and 104%.

In the case of `CCOC(=O)c1ccc(N2C(=O)C(Cl)(c3ccccc3)C2c2ccco2)cc1` (stereo not given), the growth is 93.4%.

On to `O=C1C2=C(Nc3cc(Cl)ccc3N2)OC1c1c[nH]c2ccc(COc3ccccc3)cc12` (stereo not given), for which the growth is 84.6%.

Take `C(=N\OCCc1ccccc1)/c1ccccn1`: the growth was 109% and 106%.

For the compound `N#CC(=S)Nc1ccc(Cl)c(Cl)c1`, the growth is 6.5% (active).

On to `OCc1cccc(F)c1`, for which the growth was 98.6%.

With `C/C(CC(C)C)=N/NC(N)=S`, the growth was 104%.

Take `Cc1ccc2cccc([N+](=O)[O-])c2n1`: the growth was 110% and 108%.

As for `CCOC(=O)C1=CC(=O)CC(C)(C)O1`, the growth was 119% and 111%.

Take `CCCCCc1cc[n+](CC(=O)c2ccccc2)cc1`: the growth is 105%.

For `Cc1cc(Cl)nc(Nc2ccccc2)n1`, the growth was 98%.

Regarding `NNc1ncnc2cccc(Cl)c12`, the growth is 115%.

Turning to `CCCC(=O)OCC(COC(=O)CCC)OC(=O)CCC`, the growth was 106%.

On to `CC(O)CCNC(c1ccccc1)C(O)c1ccccc1` (stereo not given), for which the growth is 112%.

As to `NC(=O)Cc1nc(O)cc(=O)[nH]1`, the growth was 106%.

Consider `O=C1Cc2ccccc2C(=O)N1`, for which the growth is 99.4%.

On to `OCCSc1ccc(Cl)cc1`, for which the growth was 103% and 106%.

Turning to `COc1ccc(/C=C/C(=O)O)cc1OC`, the growth was 109% and 112%.

Turning to `CNc1ccc(O)cc1`, the growth is 107% and 101%.

As to `O=C(c1ccc(Cl)cc1)C1C(c2ccccc2)C1[N+](=O)[O-]` (stereo not given), the growth was 114%.

As to `Cc1cc(=NO)cc(C)n1O`, the growth is 106%.

As to `OCCS`, the growth is 105%.

In the case of `O=[N+]([O-])c1ccc(NC(c2ccccc2)c2ccc3cccnc3c2O)cc1` (stereo not given), the growth was 32.8%.

For the compound `CCC/C(=N/NC(N)=O)c1ccco1`, the growth was 106%.

For `COc1ccc(COC=O)cc1`, the growth is 113%.

Consider `O=C(OCc1ccccc1)c1ccccc1`, for which the growth was 105% and 112%.

For `COc1cc(Cl)ccc1C`, the growth was 102%.

For the compound `Cc1c(O)nc(N)[nH]c1=O`, the growth was 103%.

As to `COC(=O)c1cc(C(=O)OC)cc([N+](=O)[O-])c1`, the growth was 115%.

Consider `N=c1sc2ccccc2n1CC(=O)O`, for which the growth was 113%.

Staying with this assay, now noted: 50 µM.
`S=c1nc[nH]c2nc[nH]c12`: the growth is 13.8%.

The same assay, now with this note: 100 µM.
`CS/C(=C\c1ccc(C(=O)c2ccc(C)cc2)n1C)S(C)=O` (stereo not given): the growth is 26.9%.

Source of the values: PubChem BioAssay (NCI).
